Measured values taken from PubChem BioAssay (NCI).
Compounds without any hit were thinned out: in the full panel of roughly 79,000, 15% have a hit. A number with no mark means an inactive call. Activity calls are given as the source filed them. Cut-off read from the data, not from the text of the source: active = growth inhibition above about 70%; inactive = the rest.

Assays:
[1] = NCI Yeast Anticancer Drug Screen. Data for the rad50 strain (AID 155);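 note: 0% = growth of vehicle-only cultures of the same strain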; conditions: S. cerevisiae rad50 strain growth inhibition, active compounds read high
Outline: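 A DNA repair-deficient yeast mutant serves as the test organism; compound-induced growth inhibition is calculated against vehicle-treated cells.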

[2] = NCI Yeast Anticancer Drug Screen. Data for the mec2-1 strain (AID 157); conditions: S. cerevisiae mec2-1 strain, active compounds read high
Outline: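 Test agents were screened against the mec2-1 yeast strain, with defined DNA repair or cell cycle alteration. Growth was scored as inhibition against vehicle-only controls.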

[3] = NCI Yeast Anticancer Drug Screen. Data for the sgs1 mgt1 strain (AID 161);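 note: 0% = growth of cultures given vehicle only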; conditions: S. cerevisiae sgs1 mgt1 strain, active compounds read high
Outline: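 Mutant yeast exposed to compound; growth scored against vehicle-only wells.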

[4] = NCI Yeast Anticancer Drug Screen. Data for the cln2 rad14 strain (AID 165);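 note: 0% = growth equal to vehicle treated cultures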; conditions: S. cerevisiae cln2 rad14 strain, active compounds read high
Outline: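 Growth of compound-exposed yeast (cln2 rad14 genotype) measured and expressed as inhibition relative to vehicle.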

[5] = NCI Yeast Anticancer Drug Screen. Data for the bub3 strain (AID 167); conditions: S. cerevisiae bub3 mutant strain, active compounds read high
Outline: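 Inhibition values come from growth of compound-treated mutant yeast normalised to vehicle-treated controls.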

[6] = NCI Yeast Anticancer Drug Screen. Data for the mlh1 rad18 strain (AID 175); conditions: S. cerevisiae mlh1 rad18 strain growth inhibition, active compounds read high
Outline: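 In this whole-cell yeast screen, a strain with altered DNA damage repair is challenged with compound, and its growth is measured against matched vehicle-treated controls.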

[7] = at 5.0 µM (retest, dose inferred, filed as 0.5)
[8] = at 50.0 µM (retest, dose inferred, filed as 5.0)

Compound | growth inhibition [1, 7] | growth inhibition [1, 8] | growth inhibition ([1]; at 50.0 µM) | growth inhibition [2, 7] | growth inhibition [2, 8] | growth inhibition ([2]; at 50.0 µM) | growth inhibition [3, 7] | growth inhibition [3, 8] | growth inhibition ([3]; at 50.0 µM) | growth inhibition [4, 7] | growth inhibition [4, 8] | growth inhibition ([4]; at 50.0 µM) | growth inhibition [5, 7] | growth inhibition [5, 8] | growth inhibition ([5]; at 50.0 µM) | growth inhibition [6, 7] | growth inhibition [6, 8] | growth inhibition ([6]; at 50.0 µM)
C=C(c1ccccc1)[P+](c1ccccc1)(c1ccccc1)c1ccccc1 | 97% (active) | 99% (active) | 99.2% (active) | 99% (active) | 100% (active) | 99.6% (active) | 99% (active) | 99% (active) | 99.5% (active) | 97% (active) | 99% (active) | 99% (active) | 92% (active) | 99% (active) | 99% (active) | 98% (active) | 99% (active) | 99.5% (active)
O=C1C=C(c2ccccc2)OC1(Nc1ccccc1)c1ccccc1 (stereo not given) | 4% | 60% | 71.7% (active) | 4% | 65% | 56.6% | 2% | 62% | 76.4% (active) | 9% | 53% | 45.2% | 11% | 62% | 72.8% (active) | 9% | 67% | 59.9%
O=C1c2ccccc2-c2cc3ccccc3nc21 | 28% | 89% (active) | 72.7% (active) | 21% | 70% (active) | 60.8% | 15% | 67% | 48.2% | 23% | 73% (active) | 62.4% | 15% | 73% (active) | 61.3% | 16% | 82% (active) | 84.5% (active)
CC1OC(C)C(O)C2=C1C(=O)c1ccccc1C2=O (stereo not given) | -4% | 95% (active) | 91.9% (active) | -29% | 77% (active) | 86.3% (active) | 14% | 94% (active) | 91.8% (active) | 2% | 55% | 60.4% | 14% | 87% (active) | 83.5% (active) | 23% | 96% (active) | 87.8% (active)
O=C(C[n+]1cccc2ccccc21)c1ccc(-c2ccc(C(=O)C[n+]3cccc4ccccc43)cc2)cc1 | 3% | 32% | 62.2% | 50% | 23% | 50% | 2% | 36% | 46.5% | 2% | 24% | 31.9% | 1% | 44% | 45.6% | 4% | 53% | 86.3% (active)
COc1ccc(/C=C/Cc2cc3c(cc2O)OCO3)cc1 | -15% | 13% | -4.05% | -2% | -10% | -9.7% | 12% | 5% | 13.1% | 3% | -2% | 25.8% | -2% | 14% | 17.2% | -6% | 1% | 0.85%
Cc1c(-c2ccccc2)ccnc1/C=N/NC(=S)Nc1ccc(N(C)C)cc1 | 48% | 94% (active) | 74.8% (active) | 38% | 96% (active) | 76.7% (active) | 49% | 93% (active) | 70% (active) | 43% | 91% (active) | 60.6% | 59% | 94% (active) | 81.7% (active) | 36% | 93% (active) | 79.6% (active)
CCc1nc2ccc(N=NN(C)C)cc2[nH]1 | 21% | 73% (active) | 84.5% (active) | 19% | 80% (active) | 92% (active) | 18% | 96% (active) | 74.2% (active) | 22% | 87% (active) | 88.1% (active) | 18% | 97% (active) | 88.5% (active) | 24% | 91% (active) | 91.3% (active)
NC1=NCN(C2OC(COCc3ccccc3)C(OCc3ccccc3)C2OCc2ccccc2)C(=O)N1 (stereo not given) | 5% | 57% | 66.5% | 8% | 28% | 45.6% | 5% | 59% | 99.4% (active) | -7% | 58% | 80.2% (active) | -1% | 56% | 98% (active) | 1% | 86% (active) | 99% (active)
S=C(S)NCCN1CCNC1=S | 10% | 76% (active) | 60.4% | 5% | 50% | 60.9% | 5% | 64% | 80% (active) | 2% | 18% | -5.05% | 14% | 95% (active) | 63.8% | 7% | 78% (active) | 77.1% (active)
